Screening results (PubChem)
The list is not random: actives were taken first. Their share in the collection is about 0.87%.
TLR4 MyD88 comp: inhibitors of TLR4-MyD88 association in cells, primary screen, cell-based, HeLa CL3-4, BLA complementation, FRET ratio; Toll-like receptor 4 (Homo sapiens) + Myeloid differentiation primary response protein …; HeLa CL3-4 TLR4/MyD88 BLA complementation; inhibition, % at 8.4 µM; 200,000 tested, 0.18% active; AID 861, 2007; in the data active means inhibition above about 25%;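 further: 0% = vehicle and 100% = reference inhibitor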
Target sequence (O00206 whole entry, looked up): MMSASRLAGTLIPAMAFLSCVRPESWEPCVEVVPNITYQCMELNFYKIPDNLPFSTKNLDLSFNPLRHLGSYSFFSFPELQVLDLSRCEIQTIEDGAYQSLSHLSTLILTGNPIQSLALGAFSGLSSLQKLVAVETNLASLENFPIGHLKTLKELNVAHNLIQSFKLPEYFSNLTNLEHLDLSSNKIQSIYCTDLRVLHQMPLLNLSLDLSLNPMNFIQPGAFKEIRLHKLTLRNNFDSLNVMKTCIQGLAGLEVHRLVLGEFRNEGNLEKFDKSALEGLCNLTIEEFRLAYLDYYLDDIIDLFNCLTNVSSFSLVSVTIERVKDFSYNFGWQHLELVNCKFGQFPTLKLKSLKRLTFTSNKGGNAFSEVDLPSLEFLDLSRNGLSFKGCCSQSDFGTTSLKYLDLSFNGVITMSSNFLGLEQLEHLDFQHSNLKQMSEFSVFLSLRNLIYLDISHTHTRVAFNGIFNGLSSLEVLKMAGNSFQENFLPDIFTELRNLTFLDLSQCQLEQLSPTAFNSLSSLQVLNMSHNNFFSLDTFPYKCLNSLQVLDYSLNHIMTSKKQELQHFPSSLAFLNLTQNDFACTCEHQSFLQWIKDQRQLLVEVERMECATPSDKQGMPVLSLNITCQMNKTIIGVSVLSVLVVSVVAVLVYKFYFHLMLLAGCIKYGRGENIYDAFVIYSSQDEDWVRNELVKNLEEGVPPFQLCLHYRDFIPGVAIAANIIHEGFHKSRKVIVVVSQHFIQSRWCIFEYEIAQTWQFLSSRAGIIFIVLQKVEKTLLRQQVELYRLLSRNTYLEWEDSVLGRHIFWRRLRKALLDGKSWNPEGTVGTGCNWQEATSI
Target sequence (Q99836 whole entry, looked up): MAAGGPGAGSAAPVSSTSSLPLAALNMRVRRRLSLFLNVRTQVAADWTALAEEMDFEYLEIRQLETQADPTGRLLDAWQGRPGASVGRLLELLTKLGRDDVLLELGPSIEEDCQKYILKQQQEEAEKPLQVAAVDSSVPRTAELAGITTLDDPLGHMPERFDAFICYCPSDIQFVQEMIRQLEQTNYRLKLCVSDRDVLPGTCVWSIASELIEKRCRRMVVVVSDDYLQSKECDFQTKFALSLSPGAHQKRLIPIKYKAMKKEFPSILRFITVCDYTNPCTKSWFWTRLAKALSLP
NOD2-RIPK2 inh: NOD2-RIPK2 binding disruptors in cells, primary screen, fluorescence, CHO cells, BLA complementation. Receptor-interacting serine/threonine-protein kinase 2 (Homo sapiens), O43353. inhibition, % at 4.98 µM. 360,000 tested, 0.38% active. AID 624267, 2012. CCF4 ratio; in the data active means inhibition above about 21%;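 further: 0% = vehicle only and 100% = reference blocker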
IDE cell activ: human IDE activators in live cells, primary screen, fluorescence polarization, HEK cells, FAbeta-B substrate; FAbeta-B cleavage; 0% vehicle, 100% cell-free pure enzyme wells; 340,000 tested, 0.073% active; activation, % at 5.96 µM; Insulin-degrading enzyme (Homo sapiens), P14735;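 active means activation above the mean of all tested compounds plus 3 SD, set per screening campaign, cut at about 17% in these data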
IDE inh: human IDE inhibitors in live cells, primary screen, fluorescence polarization, HEK cells, FAbetaB substrate; inhibition, % at 5.59 µM; FAbetaB cleavage; 320,000 tested, 0.41% active;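 active means percent inhibition above the average of all tested compounds plus 3 SD, set per screening campaign, cut at about 16% in these data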;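 further: IDE supplied by intact live HEK cells; FP after avidin binding of uncleaved biotin substrate so inhibition keeps polarization high; 0% = DMSO wells and 100% = 60 µM reference IDE inhibitor Ii1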
TLR9-MyD88 inh: inhibitors of TLR9-MyD88 association in cells, primary screen, cell-based, CHO, BLA complementation, fluorescence. Toll-like receptor 9 (Homo sapiens) + Myeloid differentiation primary response protein …. CCF4 FRET ratio. inhibition, % at 4.98 µM. 340,000 tested, 0.21% active;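 active means inhibition above the mean over all tested compounds plus 3 SD, cut at about 21% in these data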;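 further: 0% = DMSO only wells and 100% = clavulanate BLA inhibitor control wells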
Active calls of the source: *; x = no result given.

SMILES	TLR4 MyD88 comp	NOD2-RIPK2 inh	IDE cell activ	IDE inh	TLR9-MyD88 inh
CSc1cccc(NC(=S)N(CCCN2CCC(C)CC2)Cc2cccs2)c1	6	4	-2	7	7
O=C(COc1cccc2cccnc12)Nc1cccc(S(=O)(=O)N2CCCC2)c1	x	-2	30*	-3	1
COc1ccc(NC(=O)COC(=O)C2COc3ccccc3O2)cc1OC (configuration not stated)	x	4	x	x	-4
COC(=O)Cn1cnc2c(nnn2-c2ccc(OC)cc2)c1=O	x	3	-1	2	-15
COCCn1c(=O)[nH]c(=O)c2c1nc(-c1ccc(-c3ccc(Cl)cc3[N+](=O)[O-])o1)n2Cc1ccccc1	-8	1	0	6	-5
CC1(C(=O)NS(=O)(=O)c2ccccc2Cl)CCN1C(=O)CCc1cccs1 (configuration not stated)	x	-13	x	x	x
COc1cc(OC)c2c(-c3cccc(-c4ccc(CO)cc4)c3)cc(=O)oc2c1	x	23*	-4	x	5
CCOc1ccc2noc3c2c1C(=O)c1ccccc1-3	-2	-4	44*	-11	-11
CC1(C)CC(=O)C(C=Nc2ccc(O)c(N=CC3=C(O)CC(C)(C)CC3=O)c2)=C(O)C1	-2	-6	-6	7	-4
Cc1onc(-c2ccccc2Cl)c1C(=O)NCc1nc(-c2ccc(C(F)(F)F)cc2)no1	x	6	-4	-9	-1
CCOC(=O)c1cnn2c(N)c(C#N)cnc12	-7	-4	9	-6	-5
Brc1ccc(C2=CC(c3cccs3)n3ncnc3N2)cc1 (configuration not stated)	2	14	-129	88*	13
COc1ccc2ccccc2c1C(O)c1nccn1C (configuration not stated)	-6	10	21*	0	4
C#CCOCCOCCOCCNc1nc(N2CCN(C(=O)CCCCCCCCCCNC(=O)[C@H](CCCCN)n3cc(C[C@@H](C)CC)nn3)CC2)nc(N2CCN(C(=O)CCCCCCCCCCNC(=O)[C@H](CCCN=C(N)N)n3cc(C[C@@H](C)CC)nn3)CC2)n1	x	73*	47*	-10	34*
CC1(C)CCc2cc(-c3ccnc(=S)[nH]3)ccc2O1	x	-3	-25	26*	1
O=C(CNc1ccccc1F)Nc1cccc2ccccc12	x	-1	2	1	4
O=C(NC1CCCC1)c1cnn2c(C(F)(F)F)cc(-c3ccc4c(c3)OCO4)nc12	2	-5	19*	-2	-5
O=C(/C=C/c1ccncc1)c1ccc(NC(=O)c2ccccc2F)cc1	9	64*	2	5	25*
Cc1cc(Oc2ccc(C#N)cc2)nc(N2CCOCC2)n1	2	-3	28*	3	-2
CC1O[C@@H](OC2C(O)C(O)C(CO)O[C@H]2OC2C[C@]3(C)C(CC(O)C4[C@@H]([C@]5(C)CC[C@@H](C(C)(C)O)O5)CC[C@]43C)[C@@]3(C)CCC(O)C(C)(C)C23)C(O)C(O)C1O (some centres not stated)	x	0	21*	5	-10
COC(=O)C1=CN(c2ccc3c(c2)OCO3)C(N)=C(C#N)C1c1cccc(F)c1 (configuration not stated)	x	0	x	x	x
CCOCCCn1c(SCC(=O)NC2CCCCC2)nc2ccccc2c1=O	x	-8	x	x	2
CCCCNc1c(-c2ccc(SC(C)CC)cc2)nc2cnccn12 (configuration not stated)	x	69*	20*	-3	54*
C#CCOCCOCCOCCNc1nc(N2CCN(C(=O)CCCCCCCCCCNC(=O)[C@@H](CCSC)n3cc(CCO)nn3)CC2)nc(N2CCN(C(=O)CCCCCCCCCCNC(=O)[C@H](CO)n3cc(CCCCCN)nn3)CC2)n1	x	8	29*	5	1
CC(=O)C1=C(C)NC(SCC(=O)c2ccc(F)cc2)=C(C#N)C1c1ccco1 (configuration not stated)	1	3	3	0	11
SMILES	TLR4 MyD88 comp	NOD2-RIPK2 inh	IDE cell activ	IDE inh	TLR9-MyD88 inh
Cn1c(N)c(C(=O)COC(=O)CSc2ccccc2)c(=O)n(C)c1=O	1	-12	2	1	0
Nc1[nH]c(C(=O)c2ccccc2)c(-c2ccccc2C(F)(F)F)c1C(=O)NCCc1cccs1	x	-4	x	x	x
CC1(C)CC(=O)C=C(C(=O)N2CCCC(C(=O)c3cccc(Cl)c3)C2)O1 (configuration not stated)	5	8	-5	-4	-2
Oc1cc(-c2ccc(N3CCCCC3)nc2)cc2cccnc12	x	22*	-9	0	15
O=C(c1ccc(Cl)c(Cl)c1)c1cc(-c2ccccn2)c(N2CCOCC2)s1	22	24*	4	-2	11
COc1cccc(C2C=C(c3ccc(OC)cc3OC)Nc3nnnn32)c1 (configuration not stated)	8	31*	-1	5	46*
CC(=O)C1=C(C)NC(SCC(=O)c2cc(Cl)ccc2Cl)=C(C#N)C1c1ccco1 (configuration not stated)	-1	21*	0	0	1
CCN(CC(=O)Nc1ccc(NC(C)=O)cc1)C(=O)c1cc(CN2C(=O)c3ccccc3C2=O)ccc1OC	x	-5	18*	4	3
N#CCC(=O)Nc1ccc(C(=O)NNC(=O)c2ccccc2-n2cccc2)cc1	x	4	7	4	-1
Cn1c(C(=O)O)c(CC(=O)N2CCC(Cc3ccccc3)CC2)c2ccccc21	-8	-9	2	0	13
CCOC(=O)c1c(C)[nH]c(N=Nc2ccc(C)cc2)c1C	-2	-6	-6	0	18
CCNc1ccc2noc3c2c1C(=O)c1ccccc1-3	0	-5	17	-6	-9
CCN(CC)c1ccc2c(-c3ccc(S(=O)(=O)O)cc3S(=O)(=O)[O-])c3ccc(=[N+](CC)CC)cc-3oc2c1	x	-2	27*	-56	3
CCN(CC)c1ccc2cc(C(N)=O)c(=N)oc2c1	8	-13	x	15	x
Cn1c(N)c(C(=O)c2ccc(F)cc2F)c(=O)n(C)c1=O	-9	8	2	-1	-8
O=C(CCSCc1cccc(F)c1)NCCc1ccccc1	x	-10	1	1	-3
Cn1c(=O)c(NCCO)c2c3c(cccc31)C(=O)c1ccccc1-2	2	6	54*	-34	3
CC(C)c1cccc(C(C)C)c1NC(=S)Nc1cccc(Cl)c1	x	-6	4	-1	-7
OCCCc1nc2ccccc2n1CCc1ccccc1	11	-1	3	3	1
COc1ccc(OCc2n(CC(=O)OC3CC(C)CCC3C(C)C)c3ccccc3[n+]2C)cc1 (configuration not stated)	x	-4	18*	0	2
Cc1cc(N2CCCC2)ccc1/C=C1/C(=O)N(C)C(=S)N1C	12	-5	-63	31*	-8
COc1ccccc1NC(=O)c1nc(S(=O)(=O)Cc2ccccc2)ncc1Cl	x	14	-1	1	12
COc1cccc(CNC(=O)CN2C(=O)COc3ccc(S(=O)(=O)N4CCOCC4)cc32)c1	x	-3	-1	0	-2
